Measurements taken from PubChem BioAssay (NCI).
Compounds without any hit were thinned out: in the full panel of roughly 79,000, 15% have a hit. The source made the active and inactive calls. No stated cut-off is given here; in the data, active means growth inhibition above about 70%; inactive means the rest.

How the values were obtained:
[1] = NCI Yeast Anticancer Drug Screen. Data for the rad50 strain (AID 155);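 further: 0% = growth of vehicle-only cultures of the same strain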; details: S. cerevisiae rad50 strain growth inhibition, active compounds read high
In short: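 Growth of the mutant yeast was measured after compound exposure and referenced to vehicle-treated cultures.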

[2] = NCI Yeast Anticancer Drug Screen. Data for the mec2-1 strain (AID 157); details: S. cerevisiae mec2-1 strain, active compounds read high
In short: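 Strain: mec2-1 (DNA repair/cell cycle alteration). Compound exposure, then growth measured; inhibition expressed relative to vehicle.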

[3] = NCI Yeast Anticancer Drug Screen. Data for the sgs1 mgt1 strain (AID 161);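 further: 0% = growth of cultures given vehicle only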; details: S. cerevisiae sgs1 mgt1 strain, active compounds read high
In short: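 Test agents were incubated with a DNA-repair-mutant yeast strain. Growth was then read and compared against vehicle-treated controls.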

[4] = NCI Yeast Anticancer Drug Screen. Data for the cln2 rad14 strain (AID 165);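 further: 0% = growth equal to vehicle treated cultures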; details: S. cerevisiae cln2 rad14 strain, active compounds read high
In short: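 Compounds are applied to the cln2 rad14 yeast strain, and growth is then compared with that of vehicle-treated cultures to give inhibition.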

[5] = NCI Yeast Anticancer Drug Screen. Data for the bub3 strain (AID 167); details: S. cerevisiae bub3 mutant strain, active compounds read high
In short: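 Whole-cell yeast assay. The mutant strain was incubated with compounds, and growth inhibition was determined by comparison with vehicle-treated cells.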

[6] = NCI Yeast Anticancer Drug Screen. Data for the mlh1 rad18 strain (AID 175); details: S. cerevisiae mlh1 rad18 strain growth inhibition, active compounds read high
In short: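 Read-out is yeast growth inhibition, calculated against vehicle-only controls. The compound was applied to a strain engineered with DNA damage repair alterations.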

[7] = at 5.0 µM (retest, dose inferred, filed as 0.5)
[8] = at 50.0 µM (retest, dose inferred, filed as 5.0)

Measured: growth inhibition

N#CC(C#N)C(C#N)c1ccc(Cl)c(Cl)c1 (stereo not given)
active: [1]; [7] 79% | [1]; [8] 99% | [1]; at 50.0 µM 99.7% | [2]; [7] 72% | [2]; [8] 100% | [2]; at 50.0 µM 99.7% | [3]; [8] 100% | [3]; at 50.0 µM 99.8% | [4]; [8] 99% | [4]; at 50.0 µM 99.4% | [5]; [7] 99% | [5]; [8] 99% | [5]; at 50.0 µM 99.7% | [6]; [7] 70% | [6]; [8] 100% | [6]; at 50.0 µM 99.5%
inactive: [3]; [7] 36% | [4]; [7] 25%

CC(C)(C)c1ccc(CN2CCN(C(c3ccccc3)c3ccc(Cl)cc3)CC2)cc1 (stereo not given)
inactive: [1]; [7] 20% | [1]; [8] 52% | [1]; at 50.0 µM 15.7% | [2]; [7] 5% | [2]; [8] 17% | [2]; at 50.0 µM 1.45% | [3]; [7] 27% | [3]; at 50.0 µM -10.8% | [4]; [7] -4% | [4]; [8] 21% | [4]; at 50.0 µM -8% | [5]; [7] 42% | [5]; at 50.0 µM -4.4% | [6]; [7] 35% | [6]; [8] 61% | [6]; at 50.0 µM 52.5%
active: [3]; [8] 81% | [5]; [8] 73%

CCc1cccc(C(C)(C)C)c1NC(=S)N/C=C(\c1ccccc1)S(=O)Cc1ccccc1 (stereo not given)
active: [1]; [8] 77% | [2]; [8] 70% | [5]; at 50.0 µM 73.4%
inactive: [1]; [7] 2% | [1]; at 50.0 µM 68.4% | [2]; [7] 7% | [2]; at 50.0 µM 46.2% | [3]; [7] 10% | [3]; [8] 56% | [3]; at 50.0 µM 68.2% | [4]; [7] -15% | [4]; [8] 45% | [4]; at 50.0 µM 33.5% | [5]; [7] -23% | [5]; [8] 25% | [6]; [7] 14% | [6]; [8] 62% | [6]; at 50.0 µM 69.8%

COC(=O)c1ccc(/C=C/C2=CC(=O)C=CC2=O)cc1
active: [3]; at 50.0 µM 78.2% | [5]; at 50.0 µM 75.3% | [6]; at 50.0 µM 84.1%
inactive: [1]; [7] 30% | [1]; [8] 44% | [1]; at 50.0 µM 29.6% | [2]; [7] 27% | [2]; [8] 41% | [2]; at 50.0 µM 36.5% | [3]; [7] 27% | [3]; [8] 57% | [4]; [7] 18% | [4]; [8] 28% | [4]; at 50.0 µM 58.9% | [5]; [7] 37% | [5]; [8] 57% | [6]; [7] 29% | [6]; [8] 57%

CC(=O)/C=C1\C(=O)Nc2ccccc21
active: [1]; [8] 97% | [1]; at 50.0 µM 85.1% | [2]; [8] 100% | [2]; at 50.0 µM 91.6% | [3]; [8] 92% | [3]; at 50.0 µM 91.7% | [4]; [8] 95% | [5]; [8] 99% | [5]; at 50.0 µM 87.7% | [6]; [8] 99% | [6]; at 50.0 µM 78.7%
inactive: [1]; [7] 20% | [2]; [7] 10% | [3]; [7] 16% | [4]; [7] 26% | [4]; at 50.0 µM 32.9% | [5]; [7] 12% | [6]; [7] 14%

Cc1c(CCl)c(=O)oc2c(C)c3occ(CCl)c(=O)c3cc12
active: [1]; at 50.0 µM 80.1% | [2]; at 50.0 µM 82.5% | [3]; at 50.0 µM 84.5% | [4]; at 50.0 µM 85.4% | [5]; at 50.0 µM 87.5% | [6]; at 50.0 µM 77.7%
inactive: [1]; [7] 6% | [1]; [8] 12% | [2]; [7] 20% | [2]; [8] 31% | [3]; [7] 17% | [3]; [8] 42% | [4]; [7] 41% | [4]; [8] 60% | [5]; [7] 28% | [5]; [8] 57% | [6]; [7] 29% | [6]; [8] 67%

O=C1OC2(Cc3ccccc31)c1ccccc1-c1ccccc12
inactive: [1]; [7] -5% | [1]; [8] -1% | [1]; at 50.0 µM 20.8% | [2]; [7] -4% | [2]; [8] -11% | [2]; at 50.0 µM 25.9% | [3]; [7] -6% | [3]; [8] 38% | [3]; at 50.0 µM 41% | [4]; [7] -5% | [4]; [8] -15% | [4]; at 50.0 µM 17.6% | [5]; [7] -10% | [5]; [8] -7% | [5]; at 50.0 µM 9.45% | [6]; [7] -19% | [6]; [8] -9% | [6]; at 50.0 µM 27.8%

CCCCCCCC/C=C\CCCCCCCCN1CCOCC1
active: [1]; at 50.0 µM 99.2% | [2]; at 50.0 µM 99.3% | [3]; at 50.0 µM 99.2% | [4]; at 50.0 µM 97.5% | [5]; at 50.0 µM 99.1% | [6]; at 50.0 µM 99.2%
inactive: [1]; [7] -2% | [1]; [8] -2% | [2]; [7] 0% | [2]; [8] -2% | [3]; [7] -4% | [3]; [8] 5% | [4]; [7] 11% | [4]; [8] 3% | [5]; [7] 15% | [5]; [8] 19% | [6]; [7] -3% | [6]; [8] 1%

O=C(NCCCCCNC(=O)C12CC3CC(CC(C3)C1)C2)C12CC3CC(CC(C3)C1)C2
inactive: [1]; [7] 8% | [1]; [8] 7% | [1]; at 50.0 µM 5.9% | [2]; [7] 5% | [2]; [8] -8% | [2]; at 50.0 µM 27.8% | [3]; [7] 7% | [3]; [8] 7% | [3]; at 50.0 µM -5.15% | [4]; [7] -1% | [4]; [8] -2% | [4]; at 50.0 µM 40.2% | [5]; [7] 4% | [5]; [8] 0% | [5]; at 50.0 µM 1.75% | [6]; [7] 3% | [6]; [8] 12% | [6]; at 50.0 µM 4.15%

CCC(=O)N1c2ccccc2CC1c1c[nH]c2ccccc12 (stereo not given)
active: [1]; [8] 98% | [1]; at 50.0 µM 95.2% | [2]; [8] 98% | [3]; [8] 98% | [3]; at 50.0 µM 77.4% | [4]; [8] 99% | [4]; at 50.0 µM 74.5% | [5]; [8] 78% | [6]; [8] 98% | [6]; at 50.0 µM 93.3%
inactive: [1]; [7] -4% | [2]; [7] -10% | [2]; at 50.0 µM 30.8% | [3]; [7] -3% | [4]; [7] -56% | [5]; [7] -10% | [5]; at 50.0 µM 8.15% | [6]; [7] 1%
